# Experimental data published in PubChem BioAssay.
# The source made the active and inactive calls.
# Columns and labels:
# [1] = tested on: Plasmodium falciparum Sir2 (PF13_0152, Sir2A); assay: pfSir2 binders on small-molecule microarrays, primary screen, biochemical, small-molecule microarray, 635 nm fluorescence (AID 1098); settings: small-molecule microarray binding, fluorescence 635 nm; higher = more signal;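 further: score merges spot fluorescence intensity with its signal-to-noise ratio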
# [2] = small-molecule microarray binders of probe aDKK1, primary screen, biochemical, biotinylated probe, 635/667 nm fluorescence (AID 1099); settings: higher = more signal;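 further: score merges 667nm spot fluorescence with signal to noise across triplicate slides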
# [3] = small-molecule microarray binders of probe aCHRDL2, primary screen, biochemical, biotinylated probe, 635/667 nm fluorescence (AID 1100); settings: higher = more signal
# [4] = splicing luciferase reporter signal modulators, primary screen, spliceosome inhibition project, cell-based, HEK293, splice +/- reporter (AID 1101); settings: luminescence, 24 h, higher = more signal, called active from +8 up or from −8 down;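 further: HEK293 cells carrying a splicing-competent luciferase reporter gene; test concentration not given here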
# [5] = target: Fibroblast growth factor 10 (Homo sapiens) (UniProt O15520); assay: FGF10 binders on small-molecule microarrays, primary screen, biochemical, small-molecule microarray, 635 nm fluorescence (AID 1102); settings: FGF10 binding, fluorescence 635 nm, higher = more signal
# [6] = tested on: glycogen synthase kinase-3 (GSK3A per assay name; protocol says GSK3B); assay: GSK3 binders on small-molecule microarrays, primary screen, biochemical, small-molecule microarray, 635 nm fluorescence, GSK3A (AID 1103); settings: small-molecule microarray binding, fluorescence 635 nm; higher = more signal; further: the record names both GSK3A and GSK3B
# [7] = target: Epidermal growth factor receptor (Homo sapiens) (UniProt P00533); assay: EGFR binders on small-molecule microarrays, primary screen, biochemical, small-molecule microarray, 635 nm fluorescence (AID 1104); settings: EGFR binding, higher = more signal;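 further: score merges 667 nm emission intensity with spot signal to noise over triplicate slides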
# [8] = target: Follistatin-related protein 3 (Homo sapiens) (UniProt O95633); assay: FSTL3 binders on small-molecule microarrays, primary screen, biochemical, small-molecule microarray, 635 nm fluorescence (AID 1105); settings: FSTL3 binding, higher = more signal;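 further: score merges emission near 667 nm and signal to noise per printed spot across three slides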
# [9] = target: Dickkopf-related protein 1 (Homo sapiens) (UniProt O94907); assay: DKK1 binders on small-molecule microarrays, primary screen, biochemical, small-molecule microarray, 635 nm fluorescence scan (AID 1106); settings: DKK1 binding, higher = more signal;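 further: score merges emission near 667 nm with signal to noise over three replicate slides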
# [10] = tested on: Inhibin beta A chain (activin A); assay: INHBA (activin A) binders on microarrays, primary screen, biochemical, small-molecule microarray, 635 nm fluorescence scan (AID 1107); settings: small-molecule microarray binding, higher = more signal;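 further: mouse activin A protein probed at 4.33 µg/mL on printed slides; score merges bound-protein fluorescence near 667 nm with spot signal-to-noise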
# [11] = tested on: Human papillomavirus type 1a protein E7 (residues 44-93); assay: HPV1a E7 fragment binders on microarrays, primary screen, biochemical, small-molecule microarray, residues 44-93, 635 nm fluorescence (AID 1108); settings: small-molecule microarray binding, fluorescence 635 nm; higher = more signal;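 further: E7 fragment applied at 1 µg/mL in TBST for 1 h at 4 C; score combines spot fluorescence with its signal to noise ratio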
# [12] = modulators of HCV replicon luciferase signal, primary screen, HCV replication inhibitor project, Huh7 cells, luciferase reporter (AID 1109); settings: 48 h, higher = more signal;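 further: huh7 hepatoma cells harbouring a luciferase neomycin HCV replicon reporter; luciferase luminescence as measure of HCV replicon replication; test concentration not given here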
# [13] = target: Left-right determination factor 2 (Homo sapiens) (UniProt O00292); assay: LEFTY2 binders on small-molecule microarrays, primary screen, biochemical, small-molecule microarray, 635 nm fluorescence scan (AID 1110); settings: LEFTY2 binding, higher = more signal
# [14] = target: Calmodulin-1 (Homo sapiens) (UniProt P0DP23); assay: CALM1 binders on microarrays, EGTA buffer, profiling panel, biochemical, small-molecule microarray, Cy5-labelled CALM1 (AID 1111); settings: Cy5-CALM1 binding fluorescence, higher = more signal;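 further: labelled calmodulin applied in Tris saline Tween buffer holding calcium plus EGTA and DTT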
# [15] = target: Calmodulin-1 (Homo sapiens) (UniProt P0DP23); assay: calcium-bound CALM1 binders on microarrays, profiling panel, artefact control for SMM control-protein annotation, biochemical, small-molecule microarray, Cy5-labelled CALM1, plus calcium (AID 1112); settings: Cy5-CALM1 binding fluorescence, higher = more signal;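 further: score merges spot fluorescence with signal to noise from triplicate slides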
# [16] = small-molecule microarray binders of probe aWnt5a, primary screen, biochemical, biotinylated probe, 635/667 nm fluorescence (AID 1113); settings: higher = more signal;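 further: score merges 667 nm fluorescence intensity with signal-to-noise per printed feature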
# [17] = small-molecule microarray binders of probe aShh, primary screen, biochemical, biotinylated probe, 635/667 nm fluorescence (AID 1114); settings: higher = more signal;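 further: probe is biotin-labelled aShh protein from a stem cell growth factor screen; measures binding of labelled protein to compounds printed on the slide; score merges feature fluorescence at 667 nm with signal-to-noise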
# [18] = small-molecule microarray binders of probe aNog, primary screen, biochemical, biotinylated probe, 635/667 nm fluorescence (AID 1115); settings: higher = more signal;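 further: probe is biotinylated aNog protein used at 0.15 µg/mL for 1 h at 4 C; z-score combines 667 nm fluorescence of each spot with its signal to noise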
# [19] = target: Torsin-1A-interacting protein 1 (Homo sapiens) (UniProt Q5JTV8); assay: LAP1 binders from COS7 cell lysate, primary screen, small-molecule microarray, 635/667 nm fluorescence (AID 1116); settings: COS7-hLAP1 lysate binding, 635 nm fluorescence, higher = more signal
# [20] = target: Alpha-bungarotoxin (Bungarus multicinctus) (UniProt P60615); assay: alpha-bungarotoxin binders on microarray, profiling panel, artefact control for SMM control protein annotation, biochemical, small-molecule microarray, Alexa647 label, 635/667 nm fluorescence (AID 1117); settings: alpha-BTX-A647 binding fluorescence, higher = more signal
# Alpha-bungarotoxin (Bungarus multicinctus), sequence (P60615 whole entry, looked up): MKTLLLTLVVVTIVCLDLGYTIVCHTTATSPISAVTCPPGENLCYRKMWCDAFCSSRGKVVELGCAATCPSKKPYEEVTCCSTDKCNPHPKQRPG
# Dickkopf-related protein 1 (Homo sapiens), sequence (O94907 whole entry, looked up): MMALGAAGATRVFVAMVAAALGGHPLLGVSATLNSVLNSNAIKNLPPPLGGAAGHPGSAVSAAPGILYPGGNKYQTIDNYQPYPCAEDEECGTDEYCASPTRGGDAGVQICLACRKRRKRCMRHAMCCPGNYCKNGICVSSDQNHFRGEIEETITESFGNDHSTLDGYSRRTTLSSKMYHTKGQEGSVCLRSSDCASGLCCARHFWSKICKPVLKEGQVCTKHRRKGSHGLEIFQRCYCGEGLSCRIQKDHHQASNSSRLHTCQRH
# Left-right determination factor 2 (Homo sapiens), sequence (O00292 whole entry, looked up): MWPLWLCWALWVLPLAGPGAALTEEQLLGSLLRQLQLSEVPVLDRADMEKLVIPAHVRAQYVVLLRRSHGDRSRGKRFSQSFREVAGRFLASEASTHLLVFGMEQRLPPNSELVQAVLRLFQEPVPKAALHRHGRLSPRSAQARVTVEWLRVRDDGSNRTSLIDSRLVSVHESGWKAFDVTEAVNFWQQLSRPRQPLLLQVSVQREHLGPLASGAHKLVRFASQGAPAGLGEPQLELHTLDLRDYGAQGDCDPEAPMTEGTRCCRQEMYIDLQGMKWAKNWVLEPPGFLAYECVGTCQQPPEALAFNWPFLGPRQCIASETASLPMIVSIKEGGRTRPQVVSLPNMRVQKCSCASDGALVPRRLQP
# Follistatin-related protein 3 (Homo sapiens), sequence (O95633 whole entry, looked up): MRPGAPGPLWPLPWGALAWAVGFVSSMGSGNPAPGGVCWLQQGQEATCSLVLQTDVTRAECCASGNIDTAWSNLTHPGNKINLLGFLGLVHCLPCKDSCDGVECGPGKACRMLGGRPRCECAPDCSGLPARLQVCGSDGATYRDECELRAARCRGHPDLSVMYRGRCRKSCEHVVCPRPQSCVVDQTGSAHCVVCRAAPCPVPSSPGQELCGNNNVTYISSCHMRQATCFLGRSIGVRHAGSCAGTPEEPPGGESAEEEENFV
# Fibroblast growth factor 10 (Homo sapiens), sequence (O15520 whole entry, looked up): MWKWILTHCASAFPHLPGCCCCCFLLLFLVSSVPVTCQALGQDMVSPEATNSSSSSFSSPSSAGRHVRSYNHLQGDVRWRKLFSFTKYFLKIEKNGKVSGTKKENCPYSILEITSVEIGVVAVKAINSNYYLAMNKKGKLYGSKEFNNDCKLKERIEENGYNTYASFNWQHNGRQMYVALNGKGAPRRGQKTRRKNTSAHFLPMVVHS
# Epidermal growth factor receptor (Homo sapiens), sequence (P00533 whole entry, looked up): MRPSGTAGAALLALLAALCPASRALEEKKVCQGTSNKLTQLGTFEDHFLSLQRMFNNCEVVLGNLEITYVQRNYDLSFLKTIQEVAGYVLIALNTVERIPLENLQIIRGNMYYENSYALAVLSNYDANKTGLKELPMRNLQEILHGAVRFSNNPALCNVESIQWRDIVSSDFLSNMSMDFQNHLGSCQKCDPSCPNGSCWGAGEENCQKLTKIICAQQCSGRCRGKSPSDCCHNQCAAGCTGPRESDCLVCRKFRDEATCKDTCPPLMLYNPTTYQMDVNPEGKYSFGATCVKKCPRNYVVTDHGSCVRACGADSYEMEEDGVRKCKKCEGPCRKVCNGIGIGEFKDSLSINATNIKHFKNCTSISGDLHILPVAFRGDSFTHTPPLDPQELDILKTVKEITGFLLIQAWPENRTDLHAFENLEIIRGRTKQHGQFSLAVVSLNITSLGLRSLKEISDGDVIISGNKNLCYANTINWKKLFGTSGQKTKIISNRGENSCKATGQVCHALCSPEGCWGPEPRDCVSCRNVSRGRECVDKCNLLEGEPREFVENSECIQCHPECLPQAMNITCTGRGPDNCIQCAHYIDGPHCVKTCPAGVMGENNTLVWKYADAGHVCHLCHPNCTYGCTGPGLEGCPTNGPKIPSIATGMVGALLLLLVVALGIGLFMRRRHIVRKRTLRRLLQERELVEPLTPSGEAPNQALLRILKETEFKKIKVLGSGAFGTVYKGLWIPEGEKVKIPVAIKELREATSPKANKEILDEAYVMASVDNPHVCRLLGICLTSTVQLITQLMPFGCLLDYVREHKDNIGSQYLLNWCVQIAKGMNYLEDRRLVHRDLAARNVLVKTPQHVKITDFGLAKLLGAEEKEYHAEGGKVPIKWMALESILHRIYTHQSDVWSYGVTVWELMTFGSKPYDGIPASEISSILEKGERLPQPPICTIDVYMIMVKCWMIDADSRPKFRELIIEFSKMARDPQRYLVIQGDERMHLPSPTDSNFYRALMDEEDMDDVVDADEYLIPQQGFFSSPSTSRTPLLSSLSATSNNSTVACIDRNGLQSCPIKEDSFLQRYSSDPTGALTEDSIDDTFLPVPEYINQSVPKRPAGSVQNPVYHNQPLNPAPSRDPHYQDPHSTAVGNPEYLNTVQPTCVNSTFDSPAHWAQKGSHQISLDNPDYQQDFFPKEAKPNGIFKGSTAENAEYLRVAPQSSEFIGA
# Torsin-1A-interacting protein 1 (Homo sapiens), sequence (Q5JTV8 whole entry, looked up): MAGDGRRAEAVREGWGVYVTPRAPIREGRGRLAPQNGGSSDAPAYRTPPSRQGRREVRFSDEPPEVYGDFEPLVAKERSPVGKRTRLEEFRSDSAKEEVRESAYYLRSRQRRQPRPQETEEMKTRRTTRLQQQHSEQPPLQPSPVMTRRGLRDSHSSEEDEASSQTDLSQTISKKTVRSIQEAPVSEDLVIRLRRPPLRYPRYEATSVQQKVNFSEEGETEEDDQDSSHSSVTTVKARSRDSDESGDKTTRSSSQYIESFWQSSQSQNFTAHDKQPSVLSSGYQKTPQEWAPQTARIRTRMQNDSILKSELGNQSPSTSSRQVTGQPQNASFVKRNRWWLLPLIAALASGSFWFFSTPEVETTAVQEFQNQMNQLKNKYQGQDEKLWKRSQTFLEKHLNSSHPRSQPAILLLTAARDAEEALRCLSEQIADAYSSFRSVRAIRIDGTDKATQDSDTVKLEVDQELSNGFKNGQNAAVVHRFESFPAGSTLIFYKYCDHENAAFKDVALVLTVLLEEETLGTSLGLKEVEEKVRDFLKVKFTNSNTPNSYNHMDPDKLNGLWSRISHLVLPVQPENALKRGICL
SMILES,composite z-score [1],composite z-score [2],composite z-score [3],z-score [4],composite z-score [5],composite z-score [6],composite z-score [7],composite z-score [8],composite z-score [9],composite z-score [10],composite z-score [11],z-score [12],composite z-score [13],composite z-score [14],composite z-score [15],composite z-score [16],composite z-score [17],composite z-score [18],composite z-score [19],composite z-score [20]
O=C(NCc1ccc(F)cc1)[C@H]1C[C@H]2C(=O)NCC(=O)N2[C@H]1c1ccc(O)cc1,1.01,0.207,0.112,-0.12 (inactive),1.37,-0.88,0.297,0.138,0.787,0.43,1.03,-0.0497,0.887,-0.449,0.0871,-0.0684,-0.0553,-0.132,0.605,-0.144
CCCN1C(=O)[C@]2(Cc3ccccc31)N=C(c1ccc(OCCCO)cc1)O[C@@H]2c1ccccc1,1.07,0.0194,0.865,-0.898 (inactive),0.592,1.26,-0.489,0.515,-0.303,0.72,1.42,-3.29,-0.148,1.98,-0.317,0.0427,1.17,0.401,0.414,1.28
CCOC(=O)C[C@H]1[C@H](OC(=O)Cc2ccc3c(c2)OCO3)[C@@H](NC(=O)c2ccc3ccccc3n2)c2cc(OCCCO)ccc2N1C(=O)c1ccccc1,0.153,0.0565,-0.33,-0.149 (inactive),0.445,0.0897,0.0654,0.73,0.283,0.696,0.348,-1.26,-0.0499,0.179,-0.564,-0.0269,-0.214,0.0589,0.49,0.611
COc1cc2c(cc1O)C(c1cccs1)N(Cc1cc3c(cc1Br)OCO3)CC2 (stereo not given),1.5,0.421,0.726,-0.0664 (inactive),1.47,1.32,0.345,1.13,0.449,0.632,1.48,-2.05,0.236,1.88,0.602,-0.0286,0.23,1.03,1.14,2.08
Cc1ccc(S[C@]2(C(=O)NCc3ccccc3)CC(=O)N(C3CCCCC3)[C@@H]2c2ccc(CO)cc2I)cc1,1.25,-0.0018,0.379,-1.49 (inactive),0.861,0.1,-0.104,0.226,-0.358,-0.0734,1.23,-2.75,-0.364,0.699,-0.267,0.205,-0.0324,-0.18,0.759,0.604
CCOc1cc(C(O)C2C=CC3C(=O)NC(=O)C3N2Nc2ccc(Cl)cc2Cl)ccc1O (stereo not given),-0.402,0.737,0.942,1.22 (inactive),-0.251,-0.848,-0.238,-0.859,-0.765,1.37,-1.7,0.822,-1.18,-0.07,-0.0008,-0.154,0.0062,0.119,0.0975,-0.0945
CCOC(=O)C[C@H]1[C@H](OC(=O)c2cc3ccccc3oc2=O)[C@@H](NC(=O)c2ccccc2)c2cc(OCCCO)ccc2N1C(=O)c1ccccc1,-0.06,-0.198,-0.432,-0.644 (inactive),0.836,0.775,0.417,0.653,0.415,0.225,0.119,-0.148,0.535,-0.0848,-0.782,-0.0718,0.0121,-0.108,0.203,0.139
CC1CC/C=C\[C@H]2OC34C=CCN(c5ccc6ccccc6c5)C(=O)[C@H]3N(CCCO)C(=O)[C@@H]4C2C(=O)O1 (stereo not given in full),0.0565,-0.179,1.07,0.738 (inactive),-1.32,-0.592,-1.2,-0.912,-2.16,-0.223,-0.499,0.197,-1.85,-0.568,-0.028,-0.287,-0.291,-0.285,-0.406,-0.905
C=C(C(=O)CC[C@H](OC(=O)c1ccccc1-c1ccccc1C(=O)O)c1cccc(OCCO)c1)C(C)C,0.627,0.414,-0.265,-0.369 (inactive),0.353,-0.418,-0.803,0.0151,0.0159,0.495,-0.304,-1.73,-0.103,-0.119,-0.409,-0.184,-0.0605,-0.1,-0.126,0.436
C=CC[C@@H](OC(=O)Nc1ccc(SC)cc1)c1ccc(O)c(F)c1,0.522,0.0488,0.404,-1.79 (inactive),0.214,-0.0142,-0.361,0.155,0.183,0.77,-0.148,0.56,-0.28,-0.818,-0.776,-0.0991,0.42,-0.036,0.958,0.26
CC(C)NC(=O)[C@@]1(c2ccc([N+](=O)[O-])cc2)CC(=O)N(C2CCCCC2)[C@@H]1c1ccc(CO)cc1,1.49,-0.723,0.0339,0.458 (inactive),1.23,0.645,0.0344,1.04,0.214,-0.0249,1.46,-0.778,-0.016,-0.0034,-0.0027,0.0115,-0.553,0.275,2.08,0.621
